Values joined by “and” are separate entries in the source; they are usually repeats but may differ in a detail not shown here. Equal entries are not always repeated. Active and inactive are the calls of the source. The calls were made as follows: active = hit-call score of the fitted dose curve at least 0.9, where 1 is the maximum; inactive = score below 0.9.
Key:
[1] = read-out: Interleukin-1 alpha (IL1a), IL1A (gene 3552); test: BSK_KF3CT_IL1a: BioMAP Diversity Plus: KF3CT Assay for Interleukin-1 alpha (IL1a) Biomarker Activity (AID 2283070); settings: primary human keratinocytes with fibroblasts; actives raise or lower the signal
In short: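 Primary skin co-culture (keratinocytes, foreskin fibroblasts), 24 h exposure; ELISA for IL-1a; bidirectional curve fit vs DMSO.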

[2] = read-out: TIMP metallopeptidase inhibitor 2 (TIMP2), TIMP2 (gene 7077); test: BSK_KF3CT_TIMP2: BioMAP Diversity Plus: KF3CT Assay for TIMP metallopeptidase inhibitor 2 (TIMP2) Biomarker Activity (AID 2283071); settings: primary human keratinocytes with fibroblasts; actives raise or lower the signal
In short: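 TIMP-2 measured by ELISA at 24 h in human keratinocyte/fibroblast primary co-cultures exposed to chemicals. Both increases and decreases were fitted against DMSO. Parallel cultures were stained with SRB for total protein as an overt-cytotoxicity check.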

[3] = read-out: C-C motif chemokine 2 (Homo sapiens) (UniProt P13500); test: BSK_KF3CT_MCP1: BioMAP Diversity Plus: KF3CT Assay for Monocyte Chemoattractant Protein 1 (MCP1/CCL2) Biomarker Activity (AID 2283073); settings: primary human keratinocytes with fibroblasts; actives raise or lower the signal
In short: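 Human keratinocyte plus foreskin fibroblast primary co-culture exposed to chemical for 24 h. MCP-1 levels measured by ELISA. Bidirectional curve fitting relative to DMSO negative control as baseline.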

[4] = read-out: Matrix Metallopeptidase 9 (MMP9), MMP9 (gene 4318); test: BSK_KF3CT_MMP9: BioMAP Diversity Plus: KF3CT Assay for Matrix Metallopeptidase 9 (MMP9) Biomarker Activity (AID 2283074); settings: primary human keratinocytes with fibroblasts; actives raise or lower the signal
In short: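 ELISA read-out of MMP-9 at 24 h post-dosing in a co-culture of human skin keratinocytes and foreskin fibroblasts. Gain or loss of signal was fitted in both directions against DMSO.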

[5] = read-out: urokinase plasminogen activator (uPA), PLAU (gene 5328); test: BSK_KF3CT_uPA: BioMAP Diversity Plus: KF3CT Assay for urokinase plasminogen activator (uPA) Biomarker Activity (AID 2283075); settings: primary human keratinocytes with fibroblasts; actives raise or lower the signal
In short: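 Skin co-culture (keratinocytes + foreskin fibroblasts), human primary; 24 h post-dose; uPA by ELISA; gain/loss fit vs DMSO baseline.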

[6] = read-out: CD40, CD40 (gene 958); test: BSK_LPS_CD40: BioMAP Diversity Plus: LPS Assay for CD40 Biomarker Activity (AID 2283076); settings: primary human HUVEC with PBMC; actives raise or lower the signal
In short: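 Primary human umbilical vein endothelial cells co-cultured with peripheral blood mononuclear cells, LPS-stimulated, were dosed with chemical and read 24 h later. CD40 levels were measured by ELISA and fitted bidirectionally against DMSO as negative control and baseline.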

[7] = read-out: E-selectin (Homo sapiens) (UniProt P16581); test: BSK_LPS_Eselectin: BioMAP Diversity Plus: LPS Assay for Eselectin Biomarker Activity (AID 2283077); settings: primary human HUVEC with PBMC; actives raise or lower the signal
In short: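 Human umbilical vein endothelial cells co-cultured with peripheral blood mononuclear cells under LPS stimulation; E-selectin measured by ELISA 24 h after chemical dosing. Activity fitted bidirectionally against DMSO as negative control and baseline.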

[8] = BSK_LPS_SRB: Viability Assessment in the BioMAP Diversity Plus: LPS Assay (AID 2283079); settings: primary human HUVEC with PBMC;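 also: total protein by sulforhodamine B absorbance as a cytotoxicity measure; measured one day after compound addition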
In short: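 Human umbilical vein endothelial cells co-cultured with PBMC (LPS system) were dosed for 24 h. Total protein was stained with 0.1% sulforhodamine B after 10% TCA fixation, read at 560 nm, and fitted bidirectionally against DMSO baseline.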

[9] = read-out: Interleukin-1 alpha (IL1a), IL1A (gene 3552); test: BSK_LPS_IL1a: BioMAP Diversity Plus: LPS Assay for Interleukin-1 alpha (IL1a) Biomarker Activity (AID 2283080); settings: primary human HUVEC with PBMC; actives raise or lower the signal
In short: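 Human umbilical vein endothelial cells co-cultured with peripheral blood mononuclear cells were LPS-stimulated and exposed to test chemicals for 24 h. IL-1 alpha was quantified by ELISA, with bidirectional curve fitting against DMSO as the negative control and baseline.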

[10] = read-out: Monocyte Chemoattractant Protein-1 (MCP1), CCL2 (gene 6347); test: BSK_LPS_MCP1: BioMAP Diversity Plus: LPS Assay for Monocyte Chemoattractant Protein-1 (MCP1) Biomarker Activity (AID 2283081); settings: primary human HUVEC with PBMC; actives raise or lower the signal
In short: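 HUVEC plus PBMC co-culture (human primary cells, LPS system) exposed to test chemical for 24 h; MCP-1 measured by ELISA. Bidirectional curve fitting against DMSO baseline; parallel SRB total-protein staining flags overt cytotoxicity.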

[11] = BSK_LPS_PGE2: BioMAP Diversity Plus: LPS Assay for Prostaglandin E2 (PGE2) Biomarker Activity (AID 2283082); settings: primary human HUVEC with PBMC; actives raise or lower the signal
In short: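 PGE2 release measured by ELISA in an LPS-activated co-culture of human umbilical vein endothelial cells and peripheral blood mononuclear cells, read at 24 h post-dosing. DMSO served as baseline for bidirectional curve fitting.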

[12] = read-out: Macrophage colony-stimulating factor (MCSF), CSF1 (gene 1435); test: BSK_LPS_MCSF: BioMAP Diversity Plus: LPS Assay for Macrophage colony-stimulating factor (MCSF) Biomarker Activity (AID 2283083); settings: primary human HUVEC with PBMC; actives raise or lower the signal
In short: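 Human umbilical vein endothelial cells co-cultured with peripheral blood mononuclear cells were exposed to compound for 24 h. M-CSF levels were measured by ELISA, and bidirectional curve fitting used DMSO as the negative control and baseline.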

[13] = read-out: Tumor necrosis factor (Homo sapiens) (UniProt P01375); test: BSK_LPS_TNFa: BioMAP Diversity Plus: LPS Assay for Tumour Necrosis Factor alpha (TNFa) Biomarker Activity (AID 2283085); settings: primary human HUVEC with PBMC; actives raise or lower the signal;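 as to AC50: TNFa protein level quantified by ELISA in the co-culture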
In short: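 TNFa was quantified by ELISA in LPS-activated co-cultures of human endothelial cells and PBMC, 24 h post-dosing. Both increases and decreases versus DMSO were fitted.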

[14] = read-out: Vascular cell adhesion molecule 1 (VCAM1), VCAM1 (gene 7412); test: BSK_LPS_VCAM1: BioMAP Diversity Plus: LPS Assay for Vascular cell adhesion molecule 1 (VCAM1) Biomarker Activity (AID 2283086); settings: primary human HUVEC with PBMC; actives raise or lower the signal
In short: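 VCAM-1 quantified by ELISA in an LPS-activated co-culture of human endothelial cells and peripheral blood mononuclear cells, read 24 h post-treatment. Fitted in both directions versus DMSO; parallel SRB staining flags overt cytotoxicity.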

[15] = read-out: CD38, CD38 (gene 952); test: BSK_SAg_CD38: BioMAP Diversity Plus: SAg Assay for CD38 Biomarker Activity (AID 2283087); settings: primary human HUVEC with PBMC; actives raise or lower the signal
In short: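 CD38 quantified by ELISA (fluorescence) in a superantigen-activated endothelial cell–PBMC co-culture at 24 h post-dose. Activity fitted in both directions relative to DMSO; parallel SRB and Alamar Blue cytotoxicity read-outs.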

[16] = read-out: CD40, CD40 (gene 958); test: BSK_SAg_CD40: BioMAP Diversity Plus: SAg Assay for CD40 Biomarker Activity (AID 2283088); settings: primary human HUVEC with PBMC; actives raise or lower the signal
In short: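 Human umbilical vein endothelial cells co-cultured with PBMC; CD40 levels measured by ELISA with fluorescence read-out 24 h after chemical dosing. Gain or loss of signal fitted bidirectionally against DMSO baseline.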

[17] = read-out: CD69, CD69 (gene 969); test: BSK_SAg_CD69: BioMAP Diversity Plus: SAg Assay for CD69 Biomarker Activity (AID 2283089); settings: primary human HUVEC with PBMC; actives raise or lower the signal
In short: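 Endothelial/PBMC co-culture; chemical added; 24 h incubation; CD69 ELISA with fluorescence detection; bidirectional fit vs DMSO.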

[18] = read-out: Transforming growth factor beta 1 (TGFb1), TGFB1 (gene 7040); test: BSK_KF3CT_TGFb1: BioMAP Diversity Plus: KF3CT Assay for Transforming growth factor beta 1 (TGFb1) Biomarker Activity (AID 2283072); settings: primary human keratinocytes with fibroblasts; actives raise or lower the signal
In short: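 ELISA quantifies TGF-b1 at 24 h post-dose in a primary human skin co-culture of keratinocytes and fibroblasts, with gain or loss judged against DMSO. Parallel SRB total-protein staining flags overt cytotoxicity.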

[19] = read-out: Tissue Factor, F3 (gene 2152); test: BSK_LPS_TissueFactor: BioMAP Diversity Plus: LPS Assay for Tissue Factor Biomarker Activity (AID 2283084); settings: primary human HUVEC with PBMC; actives raise or lower the signal
In short: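 Human umbilical vein endothelial cells co-cultured with peripheral blood mononuclear cells were dosed and stimulated with LPS. Cell-surface CD142 was quantified by ELISA at 24 h. Activity was fitted bidirectionally against DMSO baseline.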

[20] = read-out: Interleukin-8 (IL8), CXCL8 (gene 3576); test: BSK_LPS_IL8: BioMAP Diversity Plus: LPS Assay for Interleukin-8 (IL8) Biomarker Activity (AID 2283078); settings: primary human HUVEC with PBMC; actives raise or lower the signal
In short: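 Human umbilical vein endothelial cells co-cultured with PBMC were stimulated with LPS; IL-8 levels were measured by ELISA 24 h after chemical dosing. Activity was fitted bidirectionally against DMSO as negative control and baseline.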

Measured: AC50

Sequence of Tumor necrosis factor (Homo sapiens) (P01375 whole entry, looked up): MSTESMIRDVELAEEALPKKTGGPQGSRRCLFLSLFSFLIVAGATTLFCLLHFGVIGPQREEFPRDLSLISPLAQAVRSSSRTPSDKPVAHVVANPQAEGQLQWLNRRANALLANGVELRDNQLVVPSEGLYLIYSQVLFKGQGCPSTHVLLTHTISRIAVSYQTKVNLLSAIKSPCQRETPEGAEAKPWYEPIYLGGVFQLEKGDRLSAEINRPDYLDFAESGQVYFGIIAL
Sequence of E-selectin (Homo sapiens) (P16581 whole entry, looked up): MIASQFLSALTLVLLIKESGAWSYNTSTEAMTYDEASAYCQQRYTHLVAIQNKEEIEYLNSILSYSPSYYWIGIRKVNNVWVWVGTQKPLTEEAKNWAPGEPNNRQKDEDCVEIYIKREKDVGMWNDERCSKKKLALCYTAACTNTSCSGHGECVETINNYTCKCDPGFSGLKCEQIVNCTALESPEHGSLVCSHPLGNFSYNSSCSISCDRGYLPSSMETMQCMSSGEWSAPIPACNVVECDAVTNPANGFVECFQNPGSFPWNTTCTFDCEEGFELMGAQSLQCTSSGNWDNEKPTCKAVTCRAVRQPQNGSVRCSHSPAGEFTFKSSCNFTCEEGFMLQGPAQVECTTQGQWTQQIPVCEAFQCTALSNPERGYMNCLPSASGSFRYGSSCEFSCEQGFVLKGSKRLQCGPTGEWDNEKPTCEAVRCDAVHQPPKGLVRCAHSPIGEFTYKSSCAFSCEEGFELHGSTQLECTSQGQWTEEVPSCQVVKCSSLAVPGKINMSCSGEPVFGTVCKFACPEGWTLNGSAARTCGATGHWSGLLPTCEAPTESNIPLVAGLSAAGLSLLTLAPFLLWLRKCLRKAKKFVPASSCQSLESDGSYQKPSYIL

OC(O)(C(F)C(O)(O)C(F)(F)F)C(F)(F)F
active: [13] 4 µM and 13.3 µM | [15] 16.6 µM and 18.1 µM
inactive: [1] | [2] | [3] | [4] | [5] | [6] | [7] | [8] | [9] | [10] | [11] | [12] | [14] | [16] | [17]

O=C(NO)C1(NS(=O)(=O)c2ccc(Oc3ccc(F)cc3)cc2)CCOCC1
inactive: [1] | [2] | [18] | [3] | [4] | [5] | [6] | [7] | [8] | [9] | [10] | [11] | [12] | [14] | [15] | [16] | [17]
active: [13] 3.97 µM

NCC(F)(F)C(F)(F)C(F)(F)C(F)(F)F
inactive: [1] | [2] | [3] | [4] | [5] | [6] | [7] | [8] | [9] | [10] | [11] | [12] | [19] | [13] | [14] | [15] | [16] | [17]

OC(Cn1cncn1)(Cn1cncn1)c1ccc(F)cc1F
inactive: [1] | [2] | [18] | [3] | [4] | [5] | [6] | [7] | [8] | [9] | [10] | [11] | [12] | [13] | [14] | [15] | [16] | [17]

CC(=O)c1ccccc1
inactive: [1] | [2] | [18] | [3] | [4] | [5] | [6] | [7] | [8] | [9] | [10] | [11] | [12] | [13] | [14] | [15] | [16] | [17]

FC(F)=C(F)C(F)(F)C(F)(F)C(F)(F)C(F)(F)C(F)(F)C(F)(F)F
inactive: [1] | [2] | [3] | [4] | [5] | [6] | [7] | [20] | [8] | [9] | [10] | [11] | [12] | [13] | [14] | [15] | [16] | [17]

Source: PubChem BioAssay (EPA / NIEHS)
